Test results from PubChem BioAssay (Tox21).
Records with an inconclusive call do not appear. Active and inactive are the calls of the source. Unless noted, the call rests on the fitted dose curve.

Tests used:
[1] = Nuclear factor erythroid 2-related factor 2/antioxidant responsive element (Nrf2/ARE) small molecule agonists: qHTS cell viability counter screen in human keratinocytes (AID 1919968; active means well fitted curve in the direction sought with a large enough effect in the repeat runs; an effect the other way counts as inactive or inconclusive; further: nearly all actives have a fitted effect of over 55% in size; further: potency means the concentration at half of the fitted maximal effect)
Method in brief: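 Parallel cytotoxicity read: KeratinoSens HaCaT cells, compound treatment 23 h, viability by CellTiter-Fluor fluorescence 1 h post-reagent.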

[2] = Nuclear factor erythroid 2-related factor 2/antioxidant responsive element (Nrf2/ARE) small molecule agonists: luciferase reporter gene qHTS assay in human keratinocytes (AID 1919969); further: nearly all actives have a fitted effect of over 35% in size; further: potency means the concentration at half of the fitted maximal effect
[3] = biological target: Gonadotropin-releasing hormone receptor (Homo sapiens) (UniProt P30968); test: Human gonadotropin-releasing hormone receptor (GnRHR) small molecule agonists, calcium flux assay in GnRHR-HEK293 cells (AID 1920063); further: nearly all actives have a fitted effect of over 35% in size
Method in brief: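 Calcium flux, agonist mode, human GnRHR stably integrated in HEK293; dye 1 h at 37 C before compound; Ex/Em=480/540 kinetic read, 3 min; 15 concentrations, triplicate.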

[4] = biological target: KiSS-1 receptor (Homo sapiens) (UniProt Q969F8); test: Human kisspeptin (KISS1R) small molecule agonists, calcium flux assay in KISS1R-HEK293 cells (AID 1920064; active means well fitted curve in the direction sought with a large enough effect in the repeat runs; an effect the other way counts as inactive or inconclusive)
Method in brief: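 Triplicate 15-concentration series were applied to dye-loaded human KISS1R HEK293 cells, and agonist-evoked calcium fluorescence was captured for 3 min.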

[5] = G protein-coupled receptor (GPCR) small molecule agonists, calcium flux assay: HEK293 wild type cell line counter screen (AID 1920065)
Method in brief: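 Non-specific calcium responders were flagged by adding DMSO-dissolved compounds to dye-loaded cells and reading 480/540 nm fluorescence each second for 3 min; ATP served as positive control.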

[6] = p53 small molecule agonists, cell-based qHTS assay with human liver microsomes (AID 1963577);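 further: p53 response element beta-lactamase reporter cells with liver microsomes plus NADPH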
Method in brief: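 With metabolic activation: human liver microsomes (0.5 mg/mL final) plus NADPH (0.5 mg/mL final) added alongside compounds to p53RE-bla cells; 16 h 37 C exposure; beta-lactamase read by LiveBLAzer fluorescence.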

[7] = p53 small molecule agonists, cell-based qHTS assay with human liver microsomes: qHTS cell viability counter screen (AID 1963579); further: nearly all actives have a fitted effect of over 45% in size
Method in brief: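 Metabolic activation used human liver microsomes and NADPH, both 0.5 mg/mL final, over 16 hours at 37 C on p53RE-bla cells (4,000/well). Cytotoxicity measured by CellTiter-Glo luminescence, 30 min at room temperature.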

[8] = p53 small molecule agonists, cell-based qHTS assay with rat liver microsomes: qHTS cell viability counter screen (AID 1963580); further: nearly all actives have a fitted effect of over 45% in size
Method in brief: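 Counter screen for cytotoxicity under metabolic activation: rat liver microsomes and NADPH, 0.5 mg/mL final each, added with compounds to p53RE-bla HCT-116 cells; 16 h at 37 C, then ATP luminescence read.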

[9] = p53 small molecule agonists, cell-based qHTS assay: qHTS cell viability counter screen (AID 1963581); further: nearly all actives have a fitted effect of over 45% in size
Method in brief: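 Multiplexed with the reporter read, a CellTiter-Glo step (30 min, room temperature) gauges ATP-based viability of HCT-116 p53RE-bla cells after 16 h compound incubation at 37 C.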

[10] = p53 small molecule agonists, cell-based qHTS assay (AID 1963582; active means well fitted activation curve with a large enough effect in the signal ratio in the repeat runs, not every such curve was filed as active; the % refers to the signal ratio)
Method in brief: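 Beta-lactamase reporter cells (p53RE-bla) treated with compounds for 16 h at 37 C; FRET substrate, 2 h, room temperature; fluorescence intensity.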

[11] = biological target: 5-hydroxytryptamine receptor 2A (Homo sapiens) (UniProt P28223); test: 5-hydroxytryptamine receptor 2A (HTR2A) small molecule antagonists, cell-based qHTS assay (AID 1963586); further: nearly all actives have a fitted effect of over 45% in size
Method in brief: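 CHO cells stably expressing human HTR2A were plated for 18 h at 37 C, then loaded with calcium dye for 1 h. Compounds were preincubated 5 min at room temperature before DOI (4 nM solution) was added. Kinetic fluorescence was read for 3 min.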

[12] = biological target: 5-hydroxytryptamine receptor 2A (Homo sapiens) (UniProt P28223); test: 5-hydroxytryptamine receptor 2A (HTR2A) small molecule agonists, cell-based qHTS assay (AID 1963587); further: nearly all actives have a fitted effect of over 30% in size; further: potency means the concentration at half of the fitted maximal effect
Method in brief: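 HTR2A-CHO cells, plated 18 h at 37 C/5% CO2, dye-loaded 1 h at 37 C; compounds in DMSO added by pin tool (agonist mode). Intracellular calcium flux read as kinetic fluorescence on FDSS over 2 min at 1 s intervals.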

[13] = biological target: Muscarinic acetylcholine receptor M1 (Homo sapiens) (UniProt P11229); test: Cholinergic receptor muscarinic 1 (CHRM1) small molecule agonists, cell-based qHTS assay (AID 1963589); further: nearly all actives have a fitted effect of over 35% in size
Method in brief: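 qHTS, 15-point titration, 3 independent runs: compounds pin-transferred onto dye-loaded CHRM1-CHO cells (human M1), calcium fluorescence followed every second to detect agonism.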

[14] = biological target: Beta-2 adrenergic receptor (Homo sapiens) (UniProt P07550); test: Adrenergic beta2 receptor (ADRB2) small molecule antagonists, cell-based qHTS assay (AID 1963592); further: series mostly up to about 92 µM; nearly all actives have a fitted effect of over 50% in size
Method in brief: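 Assay format: CHO-ADRB2 cells, 18-20hr seeding at 37C/5% CO2, then compound plus 1nM isoproterenol agonist mix for 0.5hr RT. Homogeneous time-resolved fluorescence cAMP detection after 1hr, expressed as 665/615 nm ratio.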

[15] = biological target: D(2) dopamine receptor (Homo sapiens) (UniProt P14416); test: Dopamine D2 receptor (DRD2) small molecule agonists, cell-based qHTS assay (AID 1963594); further: nearly all actives have a fitted effect of over 35% in size; further: potency means the concentration at half of the fitted maximal effect
Method in brief: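 HEK293 cells stably expressing DRD2 were cultured 24 h at 37 C, then given Ro20-1724 (0.1 mM final) and compounds for 10 min at room temperature. NKH477 (200nM) was then added for 30 min. cAMP was read by HTRF.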

[16] = biological target: D(2) dopamine receptor (Homo sapiens) (UniProt P14416); test: Dopamine D2 receptor (DRD2) small molecule antagonists, cell-based qHTS assay (AID 1963595; active means well fitted inhibition curve with a large enough effect in the signal ratio in the repeat runs, with a control signal flat; the % refers to the signal ratio; further: potency means the concentration at half of the fitted maximal effect)
Method in brief: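 Human DRD2 antagonist qHTS measuring cAMP by HTRF. The cells are exposed to compound for 10 min, then to NKH477 (200 nM) and quinpirole (12 nM) for 30 min at RT, with Ro20-1724 (0.1 mM) present throughout.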

[17] = biological target: Muscarinic acetylcholine receptor M1 (Homo sapiens) (UniProt P11229); test: Cholinergic receptor muscarinic 1 (CHRM1) small molecule antagonists, cell-based qHTS assay (AID 1963588); further: nearly all actives have a fitted effect of over 40% in size; further: potency means the concentration at half of the fitted maximal effect
Method in brief: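 Compounds were tested at 15 concentrations in three independent runs. Dye-loaded CHRM1-CHO cells were exposed 5 min at room temperature before stimulation by acetylcholine added at 50nM. Intracellular calcium was read kinetically on FDSS for 3 min.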

[18] = cAMP Responsive Elements (CRE) small molecule agonists, cell-based qHTS assay (AID 1963590)
Method in brief: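 Quantitative HTS for CRE agonists: HEK 293T CRE-bla cells, overnight plating, 3 h compound incubation at 37 C/5% CO2, then 2 h room-temperature LiveBLAzer B/G FRET substrate loading.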

[19] = cAMP Responsive Elements (CRE) small molecule antagonists, cell-based qHTS assay (AID 1963591; active means well fitted inhibition curve with a large enough effect in the signal ratio in the repeat runs, not every such curve was filed as active; the % refers to the signal ratio)
Method in brief: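 Fluorescence intensity from cleaved LiveBLAzer B/G substrate (2 h, room temperature) quantified CRE-bla activity in HEK 293T cells exposed 3 h to compound with 0.25 uM final NKH477.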

[20] = p53 small molecule agonists, cell-based qHTS assay with rat liver microsomes (AID 1963578)
Method in brief: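 Metabolic activation by rat liver microsomes and NADPH, each 0.5 mg/mL final, added right after compounds to p53RE-bla reporter cells (4,000/well, plated 5 h earlier). 16 h at 37 C, then LiveBLAzer substrate for 2 h at room temperature in the dark; fluorescence read-out.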

Measured: Potency

Chain of KiSS-1 receptor (Homo sapiens) (Q969F8 whole entry, looked up): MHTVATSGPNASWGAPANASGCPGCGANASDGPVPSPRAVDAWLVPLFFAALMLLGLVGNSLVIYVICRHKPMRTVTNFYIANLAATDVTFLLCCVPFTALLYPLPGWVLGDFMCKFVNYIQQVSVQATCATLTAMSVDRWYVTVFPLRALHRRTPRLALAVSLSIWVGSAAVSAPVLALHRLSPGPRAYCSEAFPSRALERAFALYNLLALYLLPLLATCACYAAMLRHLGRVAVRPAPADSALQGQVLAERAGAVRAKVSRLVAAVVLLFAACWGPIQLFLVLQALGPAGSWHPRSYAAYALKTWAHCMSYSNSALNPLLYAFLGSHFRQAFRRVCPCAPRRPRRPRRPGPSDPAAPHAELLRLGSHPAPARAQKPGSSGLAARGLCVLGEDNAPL
Chain of 5-hydroxytryptamine receptor 2A (Homo sapiens) (P28223 whole entry, looked up): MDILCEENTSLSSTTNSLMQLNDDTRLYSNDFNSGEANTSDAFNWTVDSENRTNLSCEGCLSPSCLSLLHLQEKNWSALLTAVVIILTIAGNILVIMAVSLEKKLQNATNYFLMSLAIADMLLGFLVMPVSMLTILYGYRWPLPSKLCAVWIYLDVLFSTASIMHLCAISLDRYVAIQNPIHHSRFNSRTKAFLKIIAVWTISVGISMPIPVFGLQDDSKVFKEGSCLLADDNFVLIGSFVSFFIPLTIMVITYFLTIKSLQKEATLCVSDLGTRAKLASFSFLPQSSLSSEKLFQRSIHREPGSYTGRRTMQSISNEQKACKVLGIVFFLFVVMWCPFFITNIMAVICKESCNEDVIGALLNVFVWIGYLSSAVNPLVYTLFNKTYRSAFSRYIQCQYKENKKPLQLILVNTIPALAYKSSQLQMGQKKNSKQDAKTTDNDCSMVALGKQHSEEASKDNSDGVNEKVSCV
Chain of Gonadotropin-releasing hormone receptor (Homo sapiens) (P30968 whole entry, looked up): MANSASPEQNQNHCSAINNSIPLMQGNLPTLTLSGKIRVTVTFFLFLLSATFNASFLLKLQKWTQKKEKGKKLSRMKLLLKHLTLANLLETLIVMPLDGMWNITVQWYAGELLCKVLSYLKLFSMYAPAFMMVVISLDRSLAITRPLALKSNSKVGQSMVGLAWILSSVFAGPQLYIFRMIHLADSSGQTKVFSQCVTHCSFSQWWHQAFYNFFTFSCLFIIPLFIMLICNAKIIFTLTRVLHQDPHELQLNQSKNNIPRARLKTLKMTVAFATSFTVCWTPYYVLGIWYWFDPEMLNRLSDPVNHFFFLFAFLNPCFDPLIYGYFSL
Chain of Muscarinic acetylcholine receptor M1 (Homo sapiens) (P11229 whole entry, looked up): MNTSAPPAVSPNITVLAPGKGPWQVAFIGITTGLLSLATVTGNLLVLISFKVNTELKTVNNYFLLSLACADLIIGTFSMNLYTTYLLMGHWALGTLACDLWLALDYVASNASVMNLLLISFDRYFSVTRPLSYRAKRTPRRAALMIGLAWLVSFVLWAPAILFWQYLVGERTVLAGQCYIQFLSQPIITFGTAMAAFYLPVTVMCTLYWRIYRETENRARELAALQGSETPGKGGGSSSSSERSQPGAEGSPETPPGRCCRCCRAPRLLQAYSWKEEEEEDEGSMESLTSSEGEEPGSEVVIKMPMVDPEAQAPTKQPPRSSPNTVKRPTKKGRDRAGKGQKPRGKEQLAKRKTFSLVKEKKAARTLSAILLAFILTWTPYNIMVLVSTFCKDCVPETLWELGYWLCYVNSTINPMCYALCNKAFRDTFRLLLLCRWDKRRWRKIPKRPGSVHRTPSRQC
Chain of Beta-2 adrenergic receptor (Homo sapiens) (P07550 whole entry, looked up): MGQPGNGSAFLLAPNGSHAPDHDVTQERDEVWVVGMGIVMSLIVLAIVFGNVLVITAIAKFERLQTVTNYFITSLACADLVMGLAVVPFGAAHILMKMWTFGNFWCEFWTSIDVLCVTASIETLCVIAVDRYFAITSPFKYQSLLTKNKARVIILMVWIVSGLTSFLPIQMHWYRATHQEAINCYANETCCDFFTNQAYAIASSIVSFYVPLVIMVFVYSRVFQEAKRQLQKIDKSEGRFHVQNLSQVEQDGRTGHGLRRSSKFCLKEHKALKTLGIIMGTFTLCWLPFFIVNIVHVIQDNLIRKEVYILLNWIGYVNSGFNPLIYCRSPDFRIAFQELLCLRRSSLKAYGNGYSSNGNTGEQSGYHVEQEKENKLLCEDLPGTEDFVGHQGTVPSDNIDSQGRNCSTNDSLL
Chain of D(2) dopamine receptor (Homo sapiens) (P14416 whole entry, looked up): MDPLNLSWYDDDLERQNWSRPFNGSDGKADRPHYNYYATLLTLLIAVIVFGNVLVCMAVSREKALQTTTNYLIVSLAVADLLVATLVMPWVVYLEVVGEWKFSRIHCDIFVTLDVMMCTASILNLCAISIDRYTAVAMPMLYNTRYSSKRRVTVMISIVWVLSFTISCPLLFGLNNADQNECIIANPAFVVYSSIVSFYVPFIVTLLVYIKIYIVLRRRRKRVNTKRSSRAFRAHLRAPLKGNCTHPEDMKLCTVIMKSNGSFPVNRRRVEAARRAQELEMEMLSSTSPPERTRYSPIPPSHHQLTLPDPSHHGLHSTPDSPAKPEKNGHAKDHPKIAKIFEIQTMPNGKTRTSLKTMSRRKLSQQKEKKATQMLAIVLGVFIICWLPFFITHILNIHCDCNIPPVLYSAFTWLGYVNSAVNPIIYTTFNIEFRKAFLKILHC

O=C(O)c1cc(Cl)cc(Cl)c1
not listed: [17] | [18] | [19] | [20]
inactive: all other assays above

COC(=O)c1ccccc1Cl
not listed: [16] | [20]
inactive: all other assays above

Clc1ccc2c(c1)CCc1cccnc1C2=C1CCNCC1
active: [1] 29.8 µM
not listed: [11] | [12] | [13] | [17] | [19] | [20]
inactive: all other assays above

CCOC(=O)c1cccnc1
not listed: [17] | [19] | [20]
inactive: all other assays above

NC(=O)CC[C@@H]1NC(=O)[C@H](Cc2ccccc2)NC(=O)[C@H](Cc2ccc(O)cc2)NC(=O)CCSSC[C@@H](C(=O)N2CCC[C@H]2C(=O)N[C@@H](CCCN=C(N)N)C(=O)NCC(N)=O)NC(=O)[C@H](CC(N)=O)NC1=O
inactive: [1] | [2] | [3] | [4] | [5] | [6] | [20] | [10] | [14] | [15]

CO/N=C(\C(=O)N[C@@H]1C(=O)N2C(C(=O)O)=C(CSc3nc(=O)c(O)nn3C)CS[C@H]12)c1csc(N)n1
active: [17] 0.516 µM
not listed: [18] | [20]
inactive: all other assays above

Cc1c(Cl)cccc1[N+](=O)[O-]
not listed: [14] | [20]
inactive: all other assays above

C=Cc1ccccc1
not listed: [7] | [8] | [9] | [10] | [14] | [19]
inactive: all other assays above

CCOC(=O)[C@H](CCc1ccccc1)N[C@@H](C)C(=O)N1CCC[C@H]1C(=O)O
not listed: [11] | [12] | [13] | [15] | [17] | [19] | [20]
inactive: all other assays above

CCOc1ccccc1O[C@H](c1ccccc1)[C@H]1CNCCO1
not listed: [11] | [12] | [14] | [15] | [17] | [20]
inactive: all other assays above

CN1Cc2cc(C(=O)N3CCC(C4CCNCC4)CC3)ccc2NC(CC(=O)O)C1=O (centres undefined)
active: [17] 1.3 µM
not listed: [15] | [18] | [20]
inactive: all other assays above

Cn1cnc2ncnc(N)c21
not listed: [15] | [20]
inactive: all other assays above

CC1CCCCC1
not listed: [12] | [17] | [20]
inactive: all other assays above

CCCN(CCC)CCc1cccc2c1CC(=O)N2
active: [12] 16.9 µM | [15] 0.0619 µM
not listed: [9] | [17] | [20]
inactive: all other assays above

CCC=CC#N
not listed: [7] | [10] | [15] | [17] | [19] | [20]
inactive: all other assays above

O=C1CCCCO1
not listed: [6]
inactive: all other assays above

O=c1[nH]cnc2ccccc12
active: [2] 0.0631 µM
not listed: [10] | [13] | [19] | [20]
inactive: all other assays above

CCCCCCCCCCCCCCCCOP(=O)([O-])OCC[N+](C)(C)C
not listed: [7] | [17] | [19] | [20]
inactive: all other assays above

CN1[C@@H]2CC[C@H]1CC(OC(=O)c1c[nH]c3ccccc13)C2 (some centres undefined)
not listed: [9] | [11] | [12] | [13] | [14] | [15] | [17] | [20]
inactive: all other assays above

O=C(O)CP(=O)(O)O
not listed: [6]
inactive: all other assays above

Nc1ccc(C(=O)NCC(=O)O)cc1
not listed: [6]
inactive: all other assays above

OCCN(CCO)c1cccc(Cl)c1
not listed: [8] | [12] | [13] | [20]
inactive: all other assays above

OCc1ccccn1
not listed: [7] | [9] | [20]
inactive: all other assays above

CCOC(=O)Cn1cccc1-c1nc(-c2ccc(OC)cc2)c(-c2ccc(OC)cc2)s1
not listed: [9] | [11] | [13] | [20]
inactive: all other assays above

CN1Cc2cc(C(=O)N3CCC(C4CCNCC4)CC3)ccc2N[C@@H](CC(=O)O)C1=O
active: [17] 1.63 µM
not listed: [7] | [8] | [11] | [20]
inactive: all other assays above

COC(=O)c1c(C)cc(O)c(C)c1O
not listed: [6] | [14]
inactive: all other assays above

COc1ccc(Nc2ccc(OC)cc2)cc1
active: [2] 27.8 µM
not listed: [9] | [10] | [14] | [20]
inactive: all other assays above

O=C(CCCN1CCC(O)(c2ccc(Br)cc2)CC1)c1ccc(F)cc1
active: [16] 0.188 µM
not listed: [7] | [11] | [12] | [14] | [17] | [18] | [20]
inactive: all other assays above

CCOCCn1c(C2CCN(CCc3ccc(C(C)(C)C(=O)O)cc3)CC2)nc2ccccc21
not listed: [7] | [12] | [17] | [19] | [20]
inactive: all other assays above

CCCCCCCCCCCCCCCC(=O)OC[C@H](O)[C@H]1OC(=O)C(O)=C1O
not listed: [8] | [10] | [15] | [20]
inactive: all other assays above
